From PubChem BioAssay come the findings set out here.

Activity calls are given as the source filed them.

A short description of this test: cell viability in Huh7 cells, primary screen, cytotoxicity control for HCV replication inhibitor project, CellTiter-Glo luminescence, basal, 48 h (AID 1143).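 Note: Huh7 hepatoma cells carrying a hepatitis C replication reporter with no stimulus; test concentration not given here.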 The note with it: Huh7 HCV replicon, higher = more signal, called active from +8 up or from −8 down.
Consider `COc1ccc([Si](C)(C)[C@@H]2[C@@H](CCO)O[C@]3(C(=O)N(Cc4cccc(N5CCOC5=O)c4)c4ccccc43)[C@H]2C)cc1`, for which the z-score was -5.47 (inactive).

For the molecule `CCOC(=O)C1=CC[C@H]2C(=O)N(c3ccccc3)C(=O)[C@@H]12`, the z-score is -0.321 (inactive).

In the case of `CCOC(=O)C[C@H]1[C@H](OC(=O)c2ccc(C(=O)c3ccccc3)cc2)[C@@H](NC(=O)Cc2ccc(OC)cc2)c2cc(OCCCO)ccc2N1C(=O)c1ccc2ccccc2n1`, the z-score was 0.0378 (inactive).

In the case of `COC(=O)[C@@]1(Cc2ccc(F)cc2)[C@H]2c3cc(C(=O)N(C)C)n(Cc4cc(C)n(C)n4)c3C[C@H]2CN1C(=O)c1ccccc1`, the z-score was -0.617 (inactive).

For the molecule `CCCC[C@@H]1C[C@H]1[C@@H](NC(=O)c1cccnc1)c1ccc(Cl)cc1`, the z-score was -1.25 (inactive).

Turning to `[N-]=[N+]=Nc1ccccc1C[C@@]1(C(=O)N2CCCCC2)N=C(c2ccc(OCCCO)cc2)O[C@@H]1c1ccccc1N=[N+]=[N-]`, the z-score was -5.13 (inactive).

Turning to `C=CCC(OC(C)=O)[C@@H]1[C@@H](N(Cc2ccc(-c3cccc(C(F)(F)F)c3)o2)C(=O)c2cccc3ccccc23)c2cc(OCCCO)ccc2N1C(=O)Cc1ccc2ccccc2c1` (stereo partly specified), the z-score was -0.952 (inactive).

Regarding `CCCCN1CC=CC23O[C@@H]4C=CCOC(=O)[C@@H]4[C@H]2C(=O)N(CCCCCCO)[C@@H]3C1=O` (stereo partly specified), the z-score was 0.205 (inactive).

With `O=C1C2C=CC(C(O)C=Cc3ccc([N+](=O)[O-])cc3)N(n3cnnc3)C2C(=O)N1Cc1ccccc1` (stereo unspecified), the z-score was -0.274 (inactive).

For the molecule `O=C1[C@H]2C=C(Br)[C@H](C[C@@H]2OCCCCCCO)[C@@]12CO2`, the z-score was 0.993 (inactive).

Turning to `CCCCCCCCCCC(O)C1C=CC2C(=O)NC(=O)C2N1Nc1ccc(Cl)cc1Cl` (stereo unspecified), the z-score is -1.95 (inactive).

Regarding `C=CC1c2cc(O)c(OC)cc2CCN1Cc1cccc(OC(F)(F)F)c1` (stereo unspecified), the z-score was -2.49 (inactive).

As to `CC(C)[Si](C#C[Si](C(C)C)(C(C)C)C(C)C)(O[C@H](C)c1cn(Cc2ccccc2)nn1)C(C)C`, the z-score was -0.182 (inactive).

Consider `O=C1O[C@H](c2ccccc2)[C@H](c2ccccc2)N2[C@H]1[C@@H](C(=O)NC[C@H](O)c1ccccc1)[C@]1(C(=O)Nc3ccc(C#CC4=CCCCC4)cc31)[C@H]2c1ccccc1OCCO`, for which the z-score is -6.13 (inactive).

Consider `COc1ccc(-c2cc3c(c(Cc4ccccc4)n2)[Si](C(C)C)(C(C)C)OC3)cn1`, for which the z-score was -1.03 (inactive).

For `C=CCC(OC(C)=O)[C@@H]1[C@@H](N(Cc2ccc(-c3cccc(C(F)(F)F)c3)o2)C(=O)Cc2ccc(OC)cc2)c2cc(OCCCO)ccc2N1C(=O)c1ccc2ccccc2c1` (stereo partly specified), the z-score is -1.54 (inactive).

With `CCC(CC)C(O)C1C=CC2C(=O)N(c3ccccc3)C(=O)C2N1Nc1ccccc1` (stereo unspecified), the z-score was -0.125 (inactive).

Consider `CN1C(=O)C2C=CC(C(O)c3c(F)cccc3Cl)N(NC(=O)OC(C)(C)C)C2C1=O` (stereo unspecified), for which the z-score was 0.736 (inactive).

On to `C=C[C@H](C)[C@@H](OC(=O)Nc1ccc(SC)cc1)c1ccc(O)c2ccccc12`, for which the z-score was -1.08 (inactive).

As for `COc1ccccc1CN1C(=O)c2ccccc2[C@@H](C(=O)NCc2ccccc2)[C@@H]1c1ccc(CO)cc1`, the z-score was -0.107 (inactive).

`O=C1OCC=C[C@H]2OC34C=CCN(Cn5nnc6ccccc65)C(=O)[C@H]3N(CCCCCO)C(=O)[C@@H]4[C@@H]12` (stereo partly specified): the z-score was -0.17 (inactive).

Regarding `Cc1ccc(S[C@]2(C(=O)NCC(C)C)CC(=O)N(Cc3cc(C(F)(F)F)cc(C(F)(F)F)c3)[C@@H]2c2ccc(CO)cc2)cc1`, the z-score was 0.52 (inactive).

For the molecule `CS(=O)(=O)CCOC(=O)C1=CC(CCCO)=CC(C2CC2)N(Cc2cc3c(cc2Br)OCO3)C=C1C(=O)OCCS(C)(=O)=O` (stereo unspecified), the z-score was -0.737 (inactive).

In the case of `C=CCOC(=O)[C@H]1[C@@H]2C(=O)O[C@@H](c3ccccc3)[C@@H](c3ccccc3)N2[C@@H](c2ccc(OCCOC(=O)[C@H]3C[C@H]4C(=O)N[C@@H](CCCCN(C)C)C(=O)N4[C@H]3c3cccc(OCCO)c3)cc2)[C@]12C(=O)Nc1ccc(I)cc12`, the z-score is -0.366 (inactive).

With `COc1ccc([Si](C)(C)[C@H]2[C@H](CC(=O)N3CCC[C@H]3CO)O[C@@]3(C(=O)N(Cc4cccc(N5CCOC5=O)c4)c4ccccc43)[C@@H]2C)cc1`, the z-score is -5.09 (inactive).

As for `O=C1OCCC=C[C@H]2OC34C=CCN(c5ccc(Cl)cc5)C(=O)[C@H]3N(CCCO)C(=O)[C@@H]4C12` (stereo partly specified), the z-score was -2.24 (inactive).

For the molecule `COc1ccc(C(O)C2C=CC3C(=O)N(C)C(=O)C3N2N(c2ccccc2)c2ccccc2)c2ccccc12` (stereo unspecified), the z-score is 0.497 (inactive).

Turning to `COCC(=C=CC[C@H](O)c1cccc(OCCO)c1)CCO`, the z-score is 0.15 (inactive).

For the molecule `CC[C@@H]1C=C(C(=O)O)[C@H](c2ccc(C)cc2)N1S(=O)(=O)c1ccc(C)cc1`, the z-score is -0.52 (inactive).

Consider `O=C1NC(=O)C2C1C=CC(C(O)C1CC=CCC1)N2Nc1ccccn1` (stereo unspecified), for which the z-score is 0.607 (inactive).

For the molecule `COc1ccc(C(=O)Nc2cccc(CN3C(=O)[C@]4(O[C@H](CCn5cc(CCO)nn5)[C@@H]([Si](C)(C)c5ccc(OC)cc5)[C@@H]4C)c4ccccc43)c2)cc1`, the z-score was -7.97 (inactive).

With `CS(=O)(=O)CCOC(=O)C1=CC(CCCO)=CC(c2ccc(CN3CCCC3)cc2)N(Cc2cccc(OC(F)(F)F)c2)C=C1C(=O)OCCS(C)(=O)=O` (stereo unspecified), the z-score is -1.42 (inactive).

Take `COC(=O)c1c2oc(c1C(=O)OC)C(=O)N[C@@H](C(C)C)Cn1cc(nn1)C1(CCCCC1)NC(=O)N[C@H](CO)CC2`: the z-score was 0.24 (inactive).

With `O=C1O[C@@H](c2ccccc2)[C@@H](c2ccccc2)N2[C@@H](c3ccc(OCCO)cc3)[C@]3(C(=O)Nc4ccc(C#CCCO)cc43)[C@@H](C(=O)NC[C@H](O)c3ccccc3)[C@H]12`, the z-score is -0.673 (inactive).

Take `CC(c1ccccc1)C(O)C1C=CC2C(=O)N(c3ccccc3)C(=O)C2N1Nc1ccccc1` (stereo unspecified): the z-score was -3.13 (inactive).

As for `CC1CC/C=C\[C@H]2OC34C=CCN(Cc5ccccc5)C(=O)[C@H]3N(C(C)CO)C(=O)[C@@H]4C2C(=O)O1` (stereo partly specified), the z-score is 0.0111 (inactive).
